Measurements reported in PubChem BioAssay (NCATS).
Records with an inconclusive call do not appear. A call without a number means that no potency is given here. Calls of active or inactive are those of the source. Calls come from the whole dose curve; as a rule, active = well fitted curve in the direction sought with a large enough effect; inconclusive = small, poorly fitted or top-dose-only effect, or another doubt; inactive = no such curve, though single readings can be large; an effect the other way counts as inactive or inconclusive.

Legend:
[1] = qHTS of pediatric cancer cell lines to identify multiple opportunities for drug repurposing: Primary screen for U-2 OS cells (AID 1347096); note: nearly all actives have a fitted effect of over 50% in size; note: potency is the fitted concentration of half-maximal effect
In short: (§1)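 Cells (500-1,000/well) rested 5 h, then received compounds for 48 h; metabolically active cells were measured by CellTiter-Glo luminescence. Final concentrations spanned up to 46 µM (MIPE, 11-point) or 0.59 nM-46 µM (NPC, 8-point) in primary screens, 11-point in follow-ups.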

[2] = qHTS of pediatric cancer cell lines to identify multiple opportunities for drug repurposing: Primary screen for Saos-2 cells (AID 1347097); note: nearly all actives have a fitted effect of over 40% in size; note: potency is the fitted concentration of half-maximal effect
In short: (§2)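 ATP-based luminescence (CellTiter-Glo) quantifies viability after a 48-hour exposure. Compounds are dosed across 8 or 11 final concentrations; DMSO and 2.3 µM bortezomib serve as controls.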

[3] = qHTS of pediatric cancer cell lines to identify multiple opportunities for drug repurposing: Primary screen for SK-N-SH cells (AID 1347098); note: nearly all actives have a fitted effect of over 65% in size; note: potency is the fitted concentration of half-maximal effect
In short: as §1

[4] = qHTS of pediatric cancer cell lines to identify multiple opportunities for drug repurposing: Primary screen for NB1643 cells (AID 1347099); note: nearly all actives have a fitted effect of over 50% in size; note: potency is the fitted concentration of half-maximal effect
In short: as §2

[5] = qHTS of pediatric cancer cell lines to identify multiple opportunities for drug repurposing: Primary screen for LAN-5 cells (AID 1347100); note: potency is the fitted concentration of half-maximal effect
In short: as §1

[6] = qHTS of pediatric cancer cell lines to identify multiple opportunities for drug repurposing: Primary screen for BT-12 cells (AID 1347101); note: nearly all actives have a fitted effect of over 25% in size; note: potency is the fitted concentration of half-maximal effect
In short: as §1

[7] = qHTS of pediatric cancer cell lines to identify multiple opportunities for drug repurposing: Primary screen for Rh18 cells (AID 1347102); note: nearly all actives have a fitted effect of over 65% in size; note: potency is the fitted concentration of half-maximal effect
In short: as §1

[8] = qHTS of pediatric cancer cell lines to identify multiple opportunities for drug repurposing: Primary screen for OHS-50 cells (AID 1347103); note: nearly all actives have a fitted effect of over 40% in size; note: potency is the fitted concentration of half-maximal effect
In short: as §1

[9] = qHTS of pediatric cancer cell lines to identify multiple opportunities for drug repurposing: Primary screen for MG 63 (6-TG R) cells (AID 1347105); note: nearly all actives have a fitted effect of over 50% in size; note: potency is the fitted concentration of half-maximal effect
In short: as §2

[10] = qHTS of pediatric cancer cell lines to identify multiple opportunities for drug repurposing: Primary screen for control Hh wild type fibroblast cells (AID 1347106); note: nearly all actives have a fitted effect of over 55% in size; note: potency is the fitted concentration of half-maximal effect
In short: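 Viability after 48 h compound treatment at 37C, 500-1,000 cells/well, read as ATP luminescence with CellTiter-Glo. Primary screens used 11-point (MIPE, 0.78 nM-46 µM) or 8-point (NPC, 0.59 nM-46 µM) final concentrations; follow-up screens used 11-point dilutions.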

[11] = qHTS of pediatric cancer cell lines to identify multiple opportunities for drug repurposing: Primary screen for Rh41 cells (AID 1347108); note: nearly all actives have a fitted effect of over 70% in size; note: potency is the fitted concentration of half-maximal effect
In short: as §2

[12] = qHTS of pediatric cancer cell lines to identify multiple opportunities for drug repurposing: Confirmatory screen for NB1643 cells (AID 1347109); note: nearly all actives have a fitted effect of over 45% in size; note: potency is the fitted concentration of half-maximal effect
In short: as §1

[13] = qHTS of pediatric cancer cell lines to identify multiple opportunities for drug repurposing: Confirmatory screen for A673 cells (AID 1347110);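 note: cells exposed to compound for 48 h before the viability read; nearly all actives have a fitted effect of over 65% in size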; note: potency is the fitted concentration of half-maximal effect
In short: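 qHTS titration format: primary MIPE 0.78 nM-46 µM (11 pts), NPC 0.59 nM-46 µM; confirmation 11 pts. 48 h, CTG luminescence.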

[14] = qHTS of pediatric cancer cell lines to identify multiple opportunities for drug repurposing: Confirmatory screen for BT-12 cells (AID 1347112); note: nearly all actives have a fitted effect of over 55% in size; note: potency is the fitted concentration of half-maximal effect
In short: as §1

[15] = qHTS of pediatric cancer cell lines to identify multiple opportunities for drug repurposing: Confirmatory screen for DAOY cells (AID 1347114); note: nearly all actives have a fitted effect of over 65% in size; note: potency is the fitted concentration of half-maximal effect
In short: (§3)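 Viability measured as metabolically active cells via CellTiter-Glo luminescence following 48 hours of compound exposure, 11-point dilutions in confirmatory testing. 500-1,000 cells/well plated 5 hours before dosing; controls were DMSO and 2.3 µM bortezomib.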

[16] = qHTS of pediatric cancer cell lines to identify multiple opportunities for drug repurposing: Confirmatory screen for SJ-GBM2 cells (AID 1347116); note: nearly all actives have a fitted effect of over 60% in size; note: potency is the fitted concentration of half-maximal effect
In short: as §3

[17] = qHTS of pediatric cancer cell lines to identify multiple opportunities for drug repurposing: Confirmatory screen for BT-37 cells (AID 1347117); note: nearly all actives have a fitted effect of over 55% in size; note: potency is the fitted concentration of half-maximal effect
In short: as §1

[18] = qHTS of pediatric cancer cell lines to identify multiple opportunities for drug repurposing: Confirmatory screen for TC32 cells (AID 1347118); note: potency is the fitted concentration of half-maximal effect
In short: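 qHTS, TC32, 48 h drug treatment, CellTiter-Glo luminescence as a proxy for metabolically active cells; primary top concentration 46 µM (MIPE 11-pt, NPC 8-pt); confirmatory 11-pt.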

[19] = qHTS of pediatric cancer cell lines to identify multiple opportunities for drug repurposing: Primary screen for RD cells (AID 1347104); note: nearly all actives have a fitted effect of over 55% in size; note: potency is the fitted concentration of half-maximal effect
In short: as §2

[20] = qHTS of pediatric cancer cell lines to identify multiple opportunities for drug repurposing: Primary screen for Rh30 cells (AID 1347107); note: series mostly up to about 46 µM; nearly all actives have a fitted effect of over 75% in size
In short: as §1

Row | Compound | Potency [1] | Potency [2] | Potency [3] | Potency [4] | Potency [5] | Potency [6] | Potency [7] | Potency [8] | Potency [9] | Potency [10] | Potency [11] | Potency [12] | Potency [13] | Potency [14] | Potency [15] | Potency [16] | Potency [17] | Potency [18] | Potency [19] | Potency [20]
1 | CCOP(=O)(OCC)C(C)NC(=O)N(CCCl)N=O (stereo unspecified) | inactive | inactive | inactive | inactive | inactive | inactive | inactive | inactive | inactive | inactive | inactive |  |  |  |  |  |  |  |  | 
2 | CS(=O)(=O)c1ccc(C(=O)C2C(=O)CCCC2=O)c([N+](=O)[O-])c1 | inactive | inactive | inactive | 1 nM (active) | inactive | inactive | inactive | inactive | inactive | inactive |  | inactive | inactive | inactive | inactive | inactive | inactive | inactive |  | 
3 | COCCOCCO | inactive | inactive | inactive | inactive | inactive | inactive | inactive | inactive | inactive | inactive | inactive |  |  |  |  |  |  |  | inactive | inactive
4 | C[C@]12COC(=O)C[C@@H]1CC[C@@H]1[C@H]2CC[C@@]2(C)[C@H]1CC[C@]2(C)O | inactive | inactive | inactive | inactive | inactive | inactive | inactive | inactive | inactive | inactive | inactive |  |  |  |  |  |  |  | inactive | 
5 | C[C@]12CC[C@H]3[C@@H](CCC4=CC(=O)CC[C@@]43C)[C@H]1CC[C@H]2O | inactive | inactive | inactive | inactive | inactive | inactive | inactive |  | inactive | inactive | inactive |  |  |  |  |  |  |  |  | inactive
6 | O=C(O)COc1nc(Cl)c(Cl)cc1Cl | inactive | 1 nM (active) | inactive | inactive | inactive |  | inactive | inactive | inactive | inactive | inactive |  | 2180 nM (active) | inactive | inactive |  | inactive |  | inactive | inactive
7 | CCOP(=O)(NC(C)C)Oc1ccc(SC)c(C)c1 (stereo unspecified) | inactive | inactive | inactive | inactive | inactive |  | inactive |  | inactive | inactive | inactive |  |  |  |  |  |  |  | inactive | inactive
8 | CC1=C(C(=O)O)N2C(=O)[C@@H](N)[C@H]2SC1 | inactive | inactive | inactive | inactive | inactive |  | inactive | inactive | inactive | inactive | inactive |  |  |  |  |  |  |  | inactive | inactive
9 | Nc1ccc([N+](=O)[O-])cc1 | inactive | inactive | inactive | inactive | inactive |  | inactive |  | inactive | inactive | inactive |  |  |  |  |  |  |  |  | 
10 | O=c1[nH]c2ccc(Cl)cc2c(N[C@@H]2CN3CCC2CC3)c1-c1nc2ccccc2[nH]1 | 187 nM (active) | 418 nM (active) | 9610 nM (active) | 526 nM (active) | 148 nM (active) | 15300 nM (active) |  | 109 nM (active) | 235 nM (active) | 16600 nM (active) | 14800 nM (active) | 1310 nM (active) | 261 nM (active) | 13100 nM (active) | 9270 nM (active) | 1040 nM (active) | 5850 nM (active) | 465 nM (active) | 5900 nM (active) | inactive
11 | O=C(O)COc1ccccc1 | inactive | inactive | inactive | inactive | inactive |  | inactive | inactive | inactive | inactive | inactive |  |  |  |  |  |  |  |  | inactive
12 | O=S(=O)(O)C(F)(F)C(F)(F)C(F)(F)C(F)(F)C(F)(F)C(F)(F)C(F)(F)C(F)(F)F | inactive | inactive | inactive | inactive | inactive |  | inactive | inactive | inactive | inactive | inactive |  |  |  |  |  |  |  | inactive | 
13 | CCC(=O)O[C@@H]1C=C2CCC3C(CCC4(C)C3CC[C@@H]4OC(=O)CC)C2CC1 (stereo partly specified) | inactive | inactive | inactive | inactive | inactive |  | inactive | inactive | inactive | inactive | inactive |  |  |  |  |  |  |  | inactive | inactive
14 | NC1CC1c1ccccc1 (stereo unspecified) | inactive | inactive | inactive | inactive | inactive |  | inactive | inactive | inactive | inactive | inactive |  |  |  |  |  |  |  | inactive | inactive
15 | C[C@H]1CCCC=CC2C[C@H](O)C[C@@H]2[C@H](O)C=CC(=O)O1 (stereo partly specified) | 1 nM (active) | 3720 nM (active) | 1 nM (active) | 1 nM (active) | 1 nM (active) |  | 1 nM (active) | 1 nM (active) |  |  |  | 131 nM (active) | 414 nM (active) | 165 nM (active) |  | 208 nM (active) | 92.8 nM (active) | 117 nM (active) | 1 nM (active) | inactive
16 | C[C@]12Cc3cn[nH]c3C[C@@H]1CC[C@@H]1[C@H]2CC[C@@]2(C)[C@H]1CC[C@]2(C)O | inactive | inactive | inactive | inactive | inactive | inactive | inactive |  | inactive | inactive | inactive | inactive | inactive |  |  | inactive |  |  | inactive | 
